Measured values taken from the supplement of paper PMC6555819.

Columns and labels:
Experiment in all cases: PBM binding z-score (relative to random genomic background probes); higher = stronger binding; sequences stand for … in GC…GCGATTGACAGCGTAGAATGAAGG
[1] = test system: FXR:RXRa (NR concentration 270 nM, RXRa partner concentration 90 nM)
Outline: (§1)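 Each nuclear receptor dimer, without ligand, was incubated for 1 h on custom Agilent 4×180K protein-binding microarrays. Binding was detected with antibodies against each partner (one per run), and scanned fluorescence was regression-normalized. The binding z-scores are referenced to random human genomic background probes.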

[2] = test system: LXRa:RXRa (NR concentration 270 nM, RXRa partner concentration 90 nM)
Outline: as §1

[3] = test system: LXRa homodimer (NR concentration 270 nM)
Outline: as §1

[4] = test system: LXRb:RXRa (NR concentration 270 nM, RXRa partner concentration 90 nM)
Outline: as §1

[5] = test system: LXRb homodimer (NR concentration 270 nM)
Outline: as §1

[6] = test system: PPARa:RXRa (NR concentration 270 nM, RXRa partner concentration 90 nM)
Outline: as §1

[7] = test system: PPARg:RXRa (NR concentration 180 nM, RXRa partner concentration 90 nM)
Outline: as §1

[8] = test system: PPARg:RXRa 270nM:90nM, anti-RXR (NR concentration 270 nM, RXRa partner concentration 90 nM)
Outline: as §1

[9] = test system: PPARg:RXRa 30nM:10nM, anti-RXR (NR concentration 30 nM, RXRa partner concentration 10 nM)
Outline: as §1

[10] = test system: PPARg:RXRa 90nM:30nM, anti-RXR (NR concentration 90 nM, RXRa partner concentration 30 nM)
Outline: as §1

[11] = test system: PPARg:RXRa DBDmut IVT, anti-RXR (DBD mutation: RXRa K156A/R161A, NR concentration 270 nM, RXRa partner concentration 90 nM)
Outline: as §1

[12] = test system: PPARg:RXRa IVT, anti-PPARg (NR concentration 270 nM, RXRa partner concentration 90 nM)
Outline: as §1

[13] = test system: PPARg DBDmut:RXRa IVT, anti-PPARg (DBD mutation: PPARg1 K132A/R137A, NR concentration 270 nM, RXRa partner concentration 90 nM)
Outline: as §1

[14] = test system: PPARg DBDmut IVT, anti-PPARg (DBD mutation: PPARg1 K132A/R137A, NR concentration 270 nM)
Outline: as §1

[15] = test system: PPARg homodimer (NR concentration 180 nM)
Outline: as §1

[16] = test system: PXR:RXRa (NR concentration 270 nM, RXRa partner concentration 90 nM)
Outline: as §1

[17] = test system: PXR homodimer (NR concentration 270 nM)
Outline: as §1

[18] = test system: RARa:RXR (NR concentration 270 nM, RXRa partner concentration 90 nM)
Outline: as §1

[19] = test system: RARa homodimer (NR concentration 270 nM)
Outline: as §1

Row | Sequence | PBM binding z-score [1] | PBM binding z-score [2] | PBM binding z-score [3] | PBM binding z-score [4] | PBM binding z-score [5] | PBM binding z-score [6] | PBM binding z-score [7] | PBM binding z-score [8] | PBM binding z-score [9] | PBM binding z-score [10] | PBM binding z-score [11] | PBM binding z-score [12] | PBM binding z-score [13] | PBM binding z-score [14] | PBM binding z-score [15] | PBM binding z-score [16] | PBM binding z-score [17] | PBM binding z-score [18] | PBM binding z-score [19]
1 | ATCTCTAGGTAAAGTTCAGCGAAAGATCGATAGA | 1.69 | 2.33 | 1.67 | 1.65 | 0.72 | 2.81 | 3.77 | 4.78 | 2.56 | 4.27 | 2.11 | 2.5 | 1.45 | 1.53 | 1.49 | 2.29 | 1.48 | 2.06 | 0.708
2 | GCTGCAAGGTCAACTGATGGTCAGCTAAAGCTCG | 7.53 | 5.93 | 0.917 | 4.54 | 1.33 | 5.97 | 4.81 | 5.67 | 1.77 | 3.97 | 3.15 | 3.5 | 0.338 | -0.136 | 2.93 | 4.58 | 0.331 | 5.36 | 0.743
3 | AGTCAAAGTTCACGACGAGGTAACGTAAAGCACG | 7.08 | 6.16 | 3.15 | 3.94 | 0.875 | 5.45 | 7.81 | 7.17 | 4.47 | 6.41 | 0.0759 | 3.83 | 0.65 | 1.24 | 4 | 5.24 | 2.18 | 5 | 1.23
4 | TCTGCTAGGTCAGTTGGGCAGCTAACGAGCTGCC | 0.934 | 0.385 | -0.629 | 0.223 | 0.28 | 1.12 | 0.0296 | 1.52 | 0.946 | 1.17 | 2.07 | 2.7 | -0.163 | -0.28 | 0.0544 | -0.242 | -1.29 | 0.253 | -1.12
5 | TAGCCTAGGTCCTTCAGGGGCCAGTATAGAAAGC | -0.77 | -0.784 | -0.674 | -0.628 | -0.884 | -0.292 | -0.229 | -0.451 | -0.73 | -0.359 | -1.03 | -0.0823 | -0.672 | 0.051 | -0.932 | -0.686 | -0.979 | -0.334 | -0.852
6 | CATACCGGGTCAGCTAGGCCAGAGTAGGGACGGC | 2.5 | 1.78 | -0.499 | 1.04 | -0.0141 | 3.1 | 2.07 | 1.87 | 0.181 | 0.975 | 1.21 | 2.82 | 0.167 | 0.0787 | 0.359 | 1.05 | -0.232 | 1.76 | -0.125
7 | CGTCAAAGTTCAACTAAGGTAACGTATAGCACGC | 7.12 | 6.07 | 4.63 | 4.52 | 2.2 | 5.23 | 5.1 | 5.56 | 2.29 | 4.48 | 0.646 | 2.49 | 2.35 | 1.51 | 3.82 | 5.78 | 5.22 | 4.65 | 2.34
8 | CGTTCAAGGTCATAGGAGGTCAGTGAAGACAGAT | 7.91 | 7.81 | 5.4 | 6.52 | 1.26 | 6.19 | 6.82 | 6.49 | 2.97 | 5.27 | 3.95 | 5.26 | 1.34 | 2.03 | 5.42 | 6.86 | 5.84 | 6.33 | 3.73
9 | AGTCAAATTTCATCTAGGTAACGTAAGATATGCT | -0.224 | -0.221 | 0.168 | 0.0477 | 0.362 | 0.347 | 1.02 | 0.0693 | 0.291 | 0.178 | 0.205 | 2.04 | 1.11 | 1.49 | 0.098 | -0.111 | -0.176 | 0.369 | 0.837
10 | CTCGAAAGGTCAGTTGAGGTGAGTATACGGATAA | 6.96 | 5.84 | 1.79 | 4.51 | 2.26 | 5.5 | 4.89 | 5.13 | 1.86 | 4.15 | 2.81 | 3.53 | 0.544 | 1.62 | 5.81 | 5.79 | 0.639 | 5.08 | 3.41
11 | TCTAGGAGGACACGAAGGTCAGAGCTTTCCAGAG | 1.27 | 0.762 | 0.19 | 0.856 | -0.833 | 2.05 | 0.882 | 2.09 | 2.49 | 2.5 | 1.91 | 1.99 | -0.157 | -1.05 | 0.55 | 1.72 | 0.568 | 1.83 | -0.482
12 | TAGCCTAGGTCAGATCGGGGCAGTATACGCTATA | 3.05 | 1.42 | -0.378 | 1.22 | 0.212 | 1.93 | 0.989 | 1.43 | 0.0966 | 0.842 | 1.23 | 1.66 | 0.079 | -0.613 | -0.167 | 1.89 | -0.84 | 0.828 | -0.404
13 | ATATGAAGGTTATCGGGTCATTCAGTTTGCGCAT | 4.04 | 3.38 | 1.74 | 3.02 | 0.891 | 4.1 | 4.21 | 4.21 | 1.52 | 3.11 | 3.47 | 4.42 | 1.16 | 1.48 | 2.47 | 3.93 | 8.15 | 4.44 | 0.435
14 | CGAACTAGGTCAGAACAGGACAGTTAAGGATGAT | 1.32 | 0.929 | -0.00999 | 0.73 | -0.36 | 3.07 | 5.13 | 4.49 | 2.04 | 3.46 | 7 | 7.32 | 3.55 | 1.83 | 1.49 | 1.15 | 0.458 | 1.41 | 0.874
15 | CCTACTGGGCCACGAAAGGTAATTGATTCAGTGA | -0.128 | -0.227 | -0.337 | -0.403 | -0.777 | 1.1 | 1.63 | 1.38 | -0.0637 | 0.669 | 5.29 | 5.07 | 0.766 | -0.144 | 0.00713 | -0.257 | -0.335 | -0.102 | 0.0551
